Data as given in the OligoGym collection.

What follows are sequences tested against NARF (assay: pooled miR-30 sensor sort-seq; sequence = guide strand). Conditions: shRNA.
Further: reference of the scale not given here.

Row | Sequence | sensor-assay potency score (higher = more potent)
1 | TTGAGGAAACCACAGAGTCTTC | -1.68
2 | TATTTGAGCAATTTCACCTGAT | 0.609
3 | AAATCCGCAGCTATCGTCGTAT | -0.245

Each sequence was assayed against NAT8L in the same assay as above. Conditions: shRNA.

Row | Sequence | sensor-assay potency score (higher = more potent)
4 | TAGCGGTGGTAGCGGACCTGGA | -1.68
5 | TTGTGCACCACGGCGAACTCCA | -0.938
6 | TAACTTATTAGAAAATGTGTTG | -0.872
7 | TGAGTCCACAGACATCCGCAGC | -1.61
8 | TCTTAGGGTACAAACTACCGTT | -0.674
9 | ATCCGCAGCAGCTCCACCGTGT | -0.56
10 | TTCTCTGTCCCTTCGCTCGCTT | -0.787
11 | TACAGTCTACAAAACTCCCATC | -1.25
12 | TTAACAAAATCTGAGCTGCAAG | -1.08
13 | TGCCTCGGAAACGTGAGTCCAC | -0.669
14 | TTGGCGATGCCCTTGCCTCGGA | -0.817
15 | TTGTCCTCCTCGTGGGCCCGTG | -1.12

The sequences below were run against NAT9 in the same assay as above. Conditions: shRNA.

Row | Sequence | sensor-assay potency score (higher = more potent)
16 | TCAAACGCTGCAGCTCCTCTGA | -0.784
17 | TTGTTCACATGCAGTCTGCTGT | -0.324
18 | TGAAGGTACACTTGTCTGCATC | -1.11
19 | ATCCACTCGTGGTACCTGCTGG | -0.384
20 | TAGATCTGTGAGGAAGAGGTTC | -0.334
21 | TACACTTGTCTGCATCTTCCTG | -0.99
22 | TAAGGCTTCTCTTCCACGTGGC | 0.678
23 | TCTGATTTCATCCACTCGTGGT | -0.312
24 | TGAAGTTTCTGGAACATCCGGA | 0.756
25 | TTGTCTGCATCTTCCTGCCAGC | -1.08
26 | ACACTTGTCTGCATCTTCCTGC | 0.498
27 | TTCATCCACTCGTGGTACCTGC | -1.04

What follows are sequences tested against NBPF1 in the same assay as above. Conditions: shRNA.

Row | Sequence | sensor-assay potency score (higher = more potent)
28 | TTATGAGGTCTTCGCACTCTTC | -1.54
29 | TTGGTCTTCTTCCTCTTCCTGG | -0.175
30 | TTCGTTGATCTTCTTCCCCTTC | -0.152
31 | TAAAATGTTCGTCTCTGCCTTC | -0.476
32 | TTGATTTCTAAAATGTTCGTCT | 0.0571
33 | TCTTCGTTGATCTTCTTCCCCT | -0.277
34 | TTTTCTTCGTTGATCTTCTTCC | -0.0891
35 | TTCGTCTCTGCCTTCTCGCTGG | 0.0322
36 | TTTATGAGGTCTTCGCACTCTT | 0.0563

What follows are sequences tested against NCAPG2 in the same assay as above. Conditions: shRNA.

Row | Sequence | sensor-assay potency score (higher = more potent)
37 | TTCAATGCTATCCTCTTCCAAA | -0.814
38 | TAAGCAATGACGAATAACGTGA | 0.14
39 | AACATCTTTACACACAGTCAGG | -1.69
40 | TTAGTCTCCAGACTCCTCCTTA | 0.238
